This is a sample that favours compounds with a hit; in the whole collection about 1.3% have one here.
NCOA3 inh = human NCOA3 inhibition | inhibition, % at 3.6 µM | HEK293 GAL4-SRC3 luciferase reporter, luminescence | Q9Y6Q9 | 360,000 tested, 0.17% active | AID 588352;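 active = inhibition above a per-campaign cutoff, the mean of all compounds plus 3 SD, cut at about 60% in these data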;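 also: higher means less SRC3-driven luciferase light from the GAL4 reporter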
COUP-TFII inh = inhibitors of human COUP-TFII (NR2F2) | 370,000 tested, 0.7% active | P24468 | inhibition, % at 8.6 µM | HEK293T NGFI-A luciferase reporter, luminescence | AID 686940;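 active = inhibition above a per-plate cutoff, mean inhibition of test wells between control levels plus 3 SD, cut at about 38% in these data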;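 also: cells cotransfected with COUP-TFII expression vector driving the NGFI-A reporter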
Target sequence (P24468 whole entry, looked up): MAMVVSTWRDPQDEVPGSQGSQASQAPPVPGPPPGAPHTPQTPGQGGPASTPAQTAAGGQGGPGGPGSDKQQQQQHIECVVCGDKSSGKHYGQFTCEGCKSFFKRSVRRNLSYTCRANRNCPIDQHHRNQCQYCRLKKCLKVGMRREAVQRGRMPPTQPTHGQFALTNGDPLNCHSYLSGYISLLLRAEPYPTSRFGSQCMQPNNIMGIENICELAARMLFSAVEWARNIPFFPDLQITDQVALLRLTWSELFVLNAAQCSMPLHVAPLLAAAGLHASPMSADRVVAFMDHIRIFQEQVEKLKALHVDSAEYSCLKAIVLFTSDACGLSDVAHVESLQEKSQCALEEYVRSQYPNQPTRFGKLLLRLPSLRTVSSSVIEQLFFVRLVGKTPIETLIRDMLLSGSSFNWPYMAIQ
SRC1 inh = inhibitors of human steroid receptor coactivator 1 (SRC1) | Q15788 | HEK293 GAL4-SRC1 luciferase reporter, luminescence | inhibition, % at 3.6 µM | 360,000 tested, 0.12% active | AID 588354;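 active = inhibition above the campaign mean plus 3 SD, with each screening campaign given its own cutoff, cut at about 60% in these data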
NCOA2 inhibitor = inhibits human steroid receptor coactivator 2; HEK293 GAL4-SRC2 luciferase reporter, luminescence; inhibition, % at 9 µM; 370,000 tested, 0.17% active; AID 651957;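 active = inhibition above the mean inhibition of all tested compounds plus 3 SD, set per campaign, cut at about 52% in these data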
Gli-Sufu block = blocks Gli-Sufu signaling in a luciferase reporter | inhibition, % at 5 µM | 340,000 tested, 0.74% active | Sufu-KO-LIGHT fibroblasts, Gli luciferase reporter luminescence;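 active = inhibition above about 55%, limit read from the data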
NR5A2 inv ag = suppresses constitutive activity of human LRH-1. O00482. HEK293T StAR-luciferase reporter, LRH-1 transfected, 24 h. inhibition, % at 3.6 µM. 360,000 tested, 0.13% active. AID 602396;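 active = inhibition above the mean inhibition of all tested compounds plus 3 SD, cut at about 73% in these data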
Gli antag conf = confirmation of Gli-SUFU pathway antagonists; shares compounds with Gli-Sufu block; Sufu-KO-LIGHT cells, Gli luciferase reporter, luminescence; inhibition, % at 5 µM; 2,500 tested, 40% active; AID 602428;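 active = mean inhibition at 5 µM reaching about 45%, limit read from the data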
SufuKO cytotox = counter-screen for Gli-SUFU antagonists: cytotoxicity; Sufu-KO-LIGHT cells cytotoxicity, ATP luminescence; shares compounds with Gli-Sufu block; AID 651994; 2,500 tested, 32% active; cytotoxicity, % at 5 µM;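 active = mean cytotoxicity at 5 µM above about 25%, limit read from the data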;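 also: cells exposed to compound overnight for roughly 16 to 18 hours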
Wnt3a cs = counter-screen for Gli-SUFU antagonists: Wnt3a reporter inhibition | Wnt-LIGHT cells, Wnt3a-driven luciferase reporter, luminescence | 2,500 tested, 20% active | shares compounds with Gli-Sufu block | inhibition, % at 6.25 µM | AID 651995;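 active = mean inhibition above about 25%, limit read from the data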
Numbers stand for hits; n = inactive; x = not tested or not shown.

SMILES	NCOA3 inh	COUP-TFII inh	SRC1 inh	NCOA2 inhibitor	Gli-Sufu block	NR5A2 inv ag	Gli antag conf	SufuKO cytotox	Wnt3a cs
Cc1nn(Cc2ccc(Cl)cc2)c(C)c1NC(=O)Cn1nc([N+](=O)[O-])c(Cl)c1C	n	n	n	n	n	n	n	n	n
C=CCN(C)C(C#Cc1ccccc1)Cc1ccccc1 (stereo unspecified)	x	n	x	x	x	x	x	x	x
Cc1nn(Cc2ccccc2)c(C)c1NC(=O)CCCn1nc([N+](=O)[O-])c(Cl)c1C	n	n	n	n	n	n	n	n	n
COc1cc(C(=O)NC2CCCCN(C(C)C)C2=O)cc(OC)c1OC (stereo unspecified)	x	n	x	n	x	x	x	x	x
CCN(C(=O)CSc1nnc(-c2ccncc2)n1Cc1ccccc1)C1CCS(=O)(=O)C1 (stereo unspecified)	n	n	n	n	58.2	n	n	n	n
Cc1ccccc1NC(=O)[C@@H]1CCCN1S(=O)(=O)c1cccc2cccnc12	x	n	x	x	x	x	x	x	x
O=C1/C(=C/c2ccccc2O)SC(=S)N1Cc1cccnc1	n	n	n	n	72	n	n	n	n
Clc1ccc(C[n+]2cc(-c3ccccc3)n3c2CCC3)cc1Cl	n	n	n	n	59	n	51	37	n
COC(=O)[C@]12C[C@H](CC(=O)NCc3ccc(C)o3)C(=O)N(CCC3=CCCCC3)C1=C[C@H](C1CCCC1)O[C@@H]2C	x	n	x	n	x	x	x	x	x
Cc1cc(C)cc(OCC(O)CN2CCN(Cc3ccc4c(c3)OCO4)CC2)c1 (stereo unspecified)	n	n	n	n	64.3	n	n	n	n
Cc1ccc(-c2cc[n+](Cc3ccccc3)cc2)cc1	n	n	n	n	62	n	78	41	26
CSc1ccccc1C(=O)Nc1nc2ccccc2[nH]1	n	n	n	n	n	n	x	x	x
CCOc1ccc(NS(=O)(=O)c2ccc(C(=O)N3CCCCC3)cc2)cc1	n	n	n	n	55	n	n	29	n
O=C1CCCC(O)=C1C=NCc1ccccc1	n	n	n	n	58.4	n	n	n	n
COc1cccc(C(=O)Nn2c(-c3cccs3)nc3ccccc3c2=O)c1OC	n	n	n	n	n	n	x	x	x
COc1cccc2nc3c(C(=O)NCCN(C)C)cccc3cc12	n	n	63.4	n	69.7	n	61.6	n	n
O=C(N[C@@H]1C/C=C\C[C@@H](CC(=O)N(CCO)Cc2ccccc2)C(=O)N[C@@H](c2ccccc2)COC1=O)OCC1c2ccccc2-c2ccccc21	n	n	n	n	56.0	n	56.4	n	n
CN1/C(=C/C(=S)NC(=O)C2(C)CC2(Cl)Cl)C(C)(C)c2ccccc21 (stereo unspecified)	n	n	n	n	60.5	n	n	26.2	n
Cc1nn(C)c(C)c1/C=N/NC(=O)C(C)(C)Oc1ccc(Cl)cc1	n	x	n	x	n	n	x	x	x
Cc1cc(=O)[nH]c(N/N=C/c2ccccn2)n1	n	n	n	n	n	n	x	x	x
Cc1ccc(-c2nnc(N3CCC(C)CC3)c3ccccc23)cc1	n	n	n	n	n	n	x	x	x
CCOC(=O)C1CSCCS(=O)(=O)N1Cc1ccccc1F (stereo unspecified)	x	n	x	n	x	x	x	x	x
Cc1nn(C)cc1/C=C/C(=O)c1ccccc1	n	n	n	n	99	n	n	n	n
C=CCc1cccc2cc(C(=O)O)c(=O)oc12	n	n	n	n	n	n	x	x	x
O=C(NCc1ccccc1)c1ccc(CO)cc1	x	n	x	n	x	x	x	x	x
CCOc1cccc(/C=N/Nc2ccc(S(=O)(=O)N(CC)CC)cn2)c1O	n	n	n	n	89.5	n	x	x	x
COc1cc(Br)cc(/C=N/N(CCO)C2=NS(=O)(=O)c3ccccc32)c1OC	n	n	n	n	64	n	n	n	n
O=C(Oc1ccc(/C=N/Nc2ccccc2)cc1)c1ccccc1	n	n	n	n	n	n	x	x	x
